From PubChem BioAssay (NCATS)
Records with an inconclusive call do not appear. Activity calls are given as the source filed them. The call rests on the fitted dose curve; in most records, active means well fitted inhibition curve with a large enough effect; inconclusive means small, poorly fitted or top-dose-only effect; inactive means flat fitted curve, though single readings scatter.

Experiments:
[1] = test system: CRL-7250; assay: Cytotoxic Profiling of Annotated Libraries Using Quantitative High-Throughput Screening (AID 1296008); conditions: Five cell lines viability, CellTiter-Glo ATP luminescence, 48-72 h; max response: hits give low values; on max response: on the % scale 0 is the no-effect control and ±100 the full control effect
Procedure, shortened: (§1)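 Compounds were pin-transferred onto cells and incubated 48 or 72 hr at 37 degree Celsius, 95% humidity. CellTiter-Glo was added, plates sat 10 min at room temperature, then ATP-coupled luminescence was imaged as the viability read-out.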

[2] = test system: HEK293; assay: as above; conditions: Five cell lines viability, CellTiter-Glo ATP luminescence, 48-72 h; max response: hits give low values
Procedure, shortened: as §1

[3] = test system: HaCat; assay: as above; conditions: Five cell lines viability, CellTiter-Glo ATP luminescence, 48-72 h; max response: hits give low values
Procedure, shortened: as §1

[4] = test system: KB-3-1; assay: as above; conditions: Five cell lines viability, CellTiter-Glo ATP luminescence, 48-72 h; max response: hits give low values
Procedure, shortened: as §1

[5] = test system: NIH3T3; assay: as above; conditions: Five cell lines viability, CellTiter-Glo ATP luminescence, 48-72 h; max response: hits give low values
Procedure, shortened: as §1

[6] = test system: NIH3T3; assay: qHTS assay to identify novel small-molecules to repurpose for Merkel cell carcinoma treatment (AID 1296009); conditions: MCC and control cell lines, CellTiter-Glo viability, 72 h; at 44.8 µM (top of the series) unless noted
Procedure, shortened: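 qHTS format: cells treated with library compounds in DMSO across 8 (NPC) or 11 (MIPE) concentrations. Readout after 72 hr at 37 degree celsius was CellTiter-Glo luminescence.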

Measured: max response
Further: nearly all actives have a fitted effect of over 60% in size.

CC(=O)OC1C(C)C2C(OC3OC(CO)C(O)C(O)C3O)OC=C(C(=O)O)C2C1OC(=O)c1ccccc1 (stereo not given)
inactive: [1] | [2] 1.6% | [3] -7.28% | [4] | [5] | [6] inactive [at 17.4 µM]

O=C(O)CCc1cc2ccoc2cc1O[C@@H]1O[C@H](CO)[C@@H](O)[C@H](O)[C@H]1O
inactive: [1] | [2] 1.52% | [3] 0.684% | [4] | [5] | [6]

COc1c(-c2ccc(O)cc2)cc(OC)c2c1oc1cc(O)c(OC3OC(CO)C(O)C3O)cc12 (stereo not given)
inactive: [1] -0.713% | [2] -3.64% | [3] -7.87% | [4] | [5] | [6] inactive [at 17.4 µM]

COC(=O)[C@H](O)[C@H]1C(C)(C)[C@H](OC(C)=O)[C@@]2(O)C(=O)[C@]1(C)C1CC[C@]3(C)C(CC(=O)O[C@H]3c3ccoc3)[C@]13O[C@@H]32 (stereo not given in full)
inactive: [1] | [2] -3.86% | [3] 4.44% | [4] -6.4% | [5] | [6] inactive [at 17.4 µM]

COc1ccc(OC)c(C2C(C#N)=C(N)Oc3n[nH]c(-c4ccc5ccccc5c4)c32)c1 (stereo not given)
inactive: [1] | [2] 0.943% | [3] -8.38% | [4] | [5] | [6]

CC(C)C(NC(=O)c1ccc(O)cc1)C(=O)N1CCCC1C(=O)Nc1c(O)cccc1C(=O)O (stereo not given)
inactive: [1] -0.89% | [2] -9.61% | [3] -4.47% | [4] 5.36% | [5] | [6] inactive [at 17.4 µM]

CC1(C)CC[C@]2(C(=O)O[C@@H]3O[C@H](CO[C@@H]4O[C@H](CO)[C@@H](O)[C@H](O)[C@H]4O)[C@@H](O)[C@H](O[C@@H]4O[C@H](CO)[C@@H](O)[C@H](O)[C@H]4O)[C@H]3O)CC[C@]3(C)C(=CCC4[C@@]5(C)CC[C@H](O[C@@H]6OC[C@@H](O)[C@H](O)[C@H]6O)[C@@](C)(C(=O)O)C5CC[C@]43C)[C@@H]2C1 (stereo not given in full)
inactive: [1] | [2] -19.5% | [3] -27.8% | [4] | [5] | [6] inactive [at 9.27 µM]

CCCN1CCC[C@@H](c2cccc(S(C)(=O)=O)c2)C1
inactive: [1] -1.62% | [2] -20.6% | [3] -5% | [4] -6.47% | [5] | [6]

O=C(O)c1ccnc2cc(C(OCC3CCC(F)(F)CC3)c3ccccc3Cl)[nH]c12 (stereo not given)
inactive: [1] 2.57% | [2] 4.55% | [3] -20.6% | [4] 8.39% | [5] | [6]

C=C1C(O)CC2C(C(=O)O)=COC(O[C@@H]3O[C@H](COC(=O)c4ccc(O)cc4)[C@@H](O)[C@H](O)[C@H]3O)C12 (stereo not given in full)
inactive: [1] | [2] -1.77% | [3] 2.09% | [4] | [5] | [6] inactive [at 17.4 µM]

CC(C(=O)Nc1cc(C#N)ccc1CCCC(=O)O)c1ccc(F)c2ccccc12 (stereo not given)
inactive: [1] -4.54% | [2] -6.85% | [3] -4.32% | [4] 5.51% | [5] | [6]

C=C1C[C@@]2(O)O[C@@]3(C[C@H]2C(C)C)[C@@H](C)CC[C@@H]13
inactive: [1] | [2] -11.6% | [3] -13.2% | [4] 9.57% | [5] | [6]

C[C@]1(OC(=O)/C=C\c2ccc(O)cc2)C[C@@H](O)[C@]2(O)C=CO[C@@H](O[C@@H]3O[C@H](CO)[C@@H](O)[C@H](O)[C@H]3O)C12 (stereo not given in full)
inactive: [1] -13.5% | [2] -4.97% | [3] -23.9% | [4] | [5] | [6] inactive [at 17.4 µM]

Cn1cc(Nc2cnccc2C(=O)O)c2cccnc21
inactive: [1] 1.11% | [2] -5.52% | [3] 4.86% | [4] | [5] | [6]

C=C1C(OC(C)=O)CCC2(C)CCC(C(C)(C)O)CC12 (stereo not given)
inactive: [1] -5.46% | [2] -1.52% | [3] -5.19% | [4] 1.41% | [5] | [6]

H-DPPDPDRFYGMM-NH2
inactive: [1] | [2] -1.35% | [3] -3.96% | [4] | [5] | [6] inactive [at 17.4 µM]

C=C(C(=O)O)[C@@H]1CC[C@H](C)[C@@H]2CC(=O)C(C)=C2C1
inactive: [1] | [2] 3.15% | [3] -2.91% | [4] 3.54% | [5] | [6]

Cn1cc(CCn2cnc(-c3cnn(C)c3)c2-c2ccc(C#N)cc2)cn1
inactive: [1] -0.888% | [2] 0.036% | [3] -11.5% | [4] | [5] | [6]

COc1cc(C[C@@]2(O)CO[C@@H](c3ccc(O[C@@H]4O[C@H](CO)[C@@H](O)[C@H](O)[C@H]4O)c(OC)c3)[C@H]2CO)ccc1O
inactive: [1] -6.96% | [2] 0.509% | [3] -8.64% | [4] 1.94% | [5] | [6] inactive [at 17.4 µM]

O=C(Cc1ccc(Cl)cc1)Nc1cnccc1C(=O)O
inactive: [1] | [2] 4.18% | [3] -20.9% | [4] 1.29% | [5] | [6]

CC(=O)O[C@@H]1[C@H](OC(C)=O)C[C@@]2(C)C(CC[C@@H](C)[C@]23Cc2c(O)cc4c(c2O3)CN([C@@H](CCC(=O)O)C(=O)O)C4=O)C1(C)C (stereo not given in full)
inactive: [1] -2.81% | [2] -1.84% | [3] -30.9% | [4] 5.86% | [5] | [6] inactive [at 17.4 µM]

C/C=C/C1OC2=C(C(=O)OC2(C)O)C(O)C1O (stereo not given)
inactive: [1] -6.2% | [2] -1.4% | [3] 2.04% | [4] -1.78% | [5] | [6]

C=C1C2CCC3C(CCC4[C@@]3(C)CCC[C@@]4(C)C(=O)O)(C2)[C@@H]1OC(=O)/C(C)=C\C (stereo not given in full)
inactive: [1] -44.5% | [2] -104% | [3] -0.634% | [4] 2.48% | [5] | [6] inactive [at 17.4 µM]

CC1OC(O[C@@H]2[C@@H](O)[C@H](OC(=O)[C@]34CCC(C)(C)C[C@H]3C3=CCC5[C@@]6(C)CC[C@H](O[C@@H]7O[C@H](C(=O)O)[C@@H](O)[C@H](O[C@@H]8OC[C@@H](O)[C@H](O)[C@H]8O)[C@H]7O[C@@H]7O[C@H](CO)[C@H](O)[C@H](O)[C@H]7O)[C@@](C)(C=O)C6CC[C@@]5(C)[C@]3(C)C[C@H]4O)O[C@H](C)[C@@H]2OC2OC(C)C(OC3OCC(O)C(O)C3O)C(O)C2O)C(O)C(O)C1O (stereo not given in full)
inactive: [1] 4.06% | [2] -14.3% | [3] -4.11% | [4] -3.93% | [5] | [6] inactive [at 9.27 µM]

CN1CCN(c2nc(-c3ccc(C(=O)NC4(C(=O)NCC#N)CCCCC4)cc3)cs2)CC1
inactive: [1] 2.74% | [2] -8.37% | [3] 1.43% | [4] -9.9% | [5] | [6]

CC(C)CC(=O)OC[C@@]1(O)C[C@@]23CC[C@H]4[C@@](C)(CCC[C@@]4(C)C(=O)O)[C@@H]2CC[C@@H]1C3
inactive: [1] | [2] 1.06% | [3] -4.56% | [4] 4.98% | [5] | [6] inactive [at 17.4 µM]

CCC(CC)CC1(C(=O)Nc2ccccc2SC(=O)C(C)C)CCCCC1
inactive: [1] | [2] -10.7% | [3] -14% | [4] 0.494% | [5] | [6]

Cc1nnc(-c2ccc3occ(-c4ccc(S(C)=O)cc4)c3c2)o1 (stereo not given)
inactive: [1] | [2] -3.27% | [3] -2.4% | [4] | [5] | [6]

C/C(=C\CC/C(C)=C/CC[C@]1(C)CCc2cc(O)cc(C)c2O1)CC/C=C(\C)C(=O)O
inactive: [1] 0.272% | [2] -1.65% | [3] 4.26% | [4] -3.09% | [5] | [6] inactive [at 17.4 µM]

COc1cccc(OC)c1-c1nc(C(=O)N[C@@H](CC(C)C)C(=O)O)cn1-c1ccnc2cc(Cl)ccc12
inactive: [1] | [2] -12.4% | [3] 3.78% | [4] | [5] | [6]

CC1=CCC[C@@H]2[C@](CCc3ccoc3)(C(=O)O)[C@H](C)CC[C@@]12C
inactive: [1] -2.77% | [2] -3.43% | [3] -10.6% | [4] 8.82% | [5] | [6]

CC1=C2C(=O)C=C(CO[C@@H]3O[C@H](CO)[C@@H](O)[C@H](O)[C@H]3O)[C@@H]2[C@H]2OC(=O)[C@H](C)[C@@H]2CC1
inactive: [1] -4.79% | [2] 3.74% | [3] 4.93% | [4] 0.664% | [5] | [6] inactive [at 17.4 µM]

COC(=O)C1=CO[C@@H](O[C@@H]2O[C@H](CO)[C@@H](O)[C@H](O)[C@H]2O)[C@@H]2[C@@H](C)[C@@H](OC(=O)/C=C/c3ccccc3)[C@@H](O)[C@H]12
inactive: [1] -5.94% | [2] -9.01% | [3] -9.9% | [4] | [5] | [6] inactive [at 17.4 µM]

Fc1cccc(CN(C2=NCCN2)c2c(Cl)cccc2Cl)c1
inactive: [1] -5.57% | [2] -13.5% | [3] 0.445% | [4] 5.56% | [5] | [6]

C=C1CC[C@@]2(OC1)O[C@H]1CC3C4CC=C5C[C@@H](O[C@@H]6O[C@@H](C)[C@H](O)[C@@H](O)[C@H]6O)C[C@@H](O[C@@H]6O[C@H](C)[C@H](O)[C@H](O)[C@H]6O[C@@H]6O[C@@H](C)[C@H](O)[C@@H](O)[C@H]6O)[C@]5(C)C4CC[C@]3(C)[C@H]1[C@@H]2C (stereo not given in full)
inactive: [1] | [2] 1.18% | [3] -14.8% | [4] 5.01% | [5] | [6] inactive [at 9.27 µM]
